# Source: PubChem
# GRK2 inh: human GRK2 inhibition via aptamer displacement | P25098 | bead flow cytometry, FAM-aptamer displacement from GRK2 | inhibition of aptamer binding, % at 10 µM | 330,000 tested, 0.59% active | AID 488847;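 active means inhibition of aptamer binding above 40%, roughly 3 SD of noise, on plates passing a quality check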;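 further: median bead fluorescence of bound FAM aptamer so fluorescent compounds give negative values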
# Yeast superoxide: yeast age-related superoxide inhibition as caloric restriction mimetic | S. cerevisiae aged cells, superoxide DHE fluorescence; active compounds read low | superoxide response (% of plate mean), % at 10 µM | 330,000 tested, 0.18% active | AID 2690;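 active means superoxide response under a set limit, about three screen SD below normal, cut at about 65% in these data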;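 further: yeast aged for seven days with compound at 30 °C before DHE staining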
# Efflux pump mplx: inhibitors of Candida antifungal efflux pumps expressed in yeast. S. cerevisiae Candida pump triplex, Nile Red efflux. inhibition, % at 10 µM. 330,000 tested, 0.44% active;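 active means plate passing quality check with inhibition over a set limit, or well fluorescence over plate mean plus 4 SD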;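 further: Nile Red retained in pooled yeast measured as flow cytometry median fluorescence; higher means more Nile Red kept so more efflux inhibition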
# ATG4B inhibitor: ATG4B (human) cysteine protease inhibition; Q9Y4P1; ATG4B cleavage of LC3-PLA2, NBD-HPC fluorescence, 1 h; inhibition, % at 8.33 µM; 340,000 tested, 0.51% active; AID 504462; in the data active means inhibition above about 40%
# Target sequence (Q9Y4P1 whole entry, looked up): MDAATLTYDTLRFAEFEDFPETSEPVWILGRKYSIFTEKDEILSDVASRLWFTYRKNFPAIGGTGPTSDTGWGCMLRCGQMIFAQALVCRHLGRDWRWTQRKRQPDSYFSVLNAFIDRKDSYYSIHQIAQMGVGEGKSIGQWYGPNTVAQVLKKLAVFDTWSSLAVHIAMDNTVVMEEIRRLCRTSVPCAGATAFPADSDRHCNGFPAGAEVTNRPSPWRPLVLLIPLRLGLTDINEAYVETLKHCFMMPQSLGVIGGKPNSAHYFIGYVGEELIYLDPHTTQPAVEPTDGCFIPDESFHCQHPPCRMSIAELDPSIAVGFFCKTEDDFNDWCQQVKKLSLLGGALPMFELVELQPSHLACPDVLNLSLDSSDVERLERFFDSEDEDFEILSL
# GRK2 inh confirm: confirmation of human GRK2 inhibitors displacing RNA aptamer | aptamer displacement, % at 10 µM | 2,000 tested, 4% active | shares compounds with GRK2 inh | AID 504451 | bead-bound GRK2, FAM-aptamer displacement, flow cytometry;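 active means aptamer displacement above 40%, near three times the noise of non-fluorescent compounds, on plates passing quality checks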;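 further: negative values mostly reflect intrinsic compound fluorescence rather than true enhancement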
# Aptamer quench 1: quenches fluorescent RNA aptamer, GRK2 hit artifact; shares compounds with GRK2 inh; 110 tested, under 10 active; Fluorescent RNA aptamer beads, quenching, flow cytometry; active compounds read high; fluorescence change (kMESF span), kMESF (no concentration beside the values); AID 504521;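 active means compounds whose bead fluorescence drops by more than 37 kMESF across the dose range, marking them as dye quenchers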
# Aptamer quench SP: quenches fluorescent RNA aptamer, GRK2 hit artifact | shares compounds with GRK2 inh | Carboxyfluorescein RNA aptamer on beads, flow cytometry quenching; active compounds read low | fluorescence response (% of DMSO), % at 10 µM | 2,000 tested, under 10 active | AID 504580;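 active means compounds that quench the bead-bound fluorescent RNA probe, cutting fluorescence to under half of the solvent control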;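 further: counterscreen run without GRK2 so only probe quenching by compound is measured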
# Hits are given with their value; - = inactive; . = no result shown. An excerpt weighted towards active compounds, which were near 1.6% of everything screened.
SMILES,GRK2 inh,Yeast superoxide,Efflux pump mplx,ATG4B inhibitor,GRK2 inh confirm,Aptamer quench SP,others
CC(C)CN(C(=O)COC(=O)C(C)N1C(=O)c2ccccc2C1=O)c1c(N)n(Cc2ccccc2)c(=O)[nH]c1=O (configuration not stated),-,-,-,-,.,.,
C/C(=N\Nc1nc2ccccc2[nH]1)c1ccc(N2CCOCC2)cc1,52,-,-,-,-,-,
CC(=O)Nc1nc(-c2ccccc2)cc(-c2ccco2)c1C#N,80,-,-,-,-,-,
Cn1cc(C(=O)OCC2CCN(CCNS(C)(=O)=O)CC2)c2ccccc21,-,-,-,-,-,-,
COc1ccc(/C=C/C(=O)Nc2ccc3nc4n(c(=O)c3c2)CCCC4)cc1,-,-,-,-,.,.,
O=C(O)CSc1nnc(COc2ccc(Br)cc2)n1-c1ccccc1,-,-,-,-,.,.,
N#Cc1ccc(Oc2cccc3cccnc23)c([N+](=O)[O-])c1,-,-,-,-,.,.,
Cc1cc(C)c(C(=O)COC(=O)c2cccc(S(=O)(=O)NCc3ccccc3)c2)cc1C,-,-,-,-,.,.,
COc1cc(NC(=O)c2csc(-c3ccncc3)n2)cc(C(=O)Nc2cccc(C(F)(F)F)c2)c1,-,-,-,-,-,-,
O=C(CSc1nc2ccccc2n1-c1ccccc1)Nc1ncc(Cl)cc1Cl,-,-,-,-,.,.,
CCCN(C(=O)c1cccc(-n2cccc2)c1)c1c(N)n(Cc2ccccc2)c(=O)[nH]c1=O,-,-,-,-,-,-,Aptamer quench 1=37
COc1ccc(CCNCC(C)c2ccccc2)cc1 (configuration not stated),-,-,-,-,-,-,
O=C(c1ccc(F)cc1)N1CCOCC1,50,-,-,-,-,-,
COc1cccc2sc(Nc3nnc(-c4ccc(F)cc4)o3)nc12,-,-,-,-,.,.,
NNC(=O)c1sc2cc(C(F)(F)F)cnc2c1-c1cccnc1,41.0,-,-,-,-,-,
O=C(c1cc2c(ccc3ccccc32)o1)N1CCCCC1,-,-,-,-,.,.,
C=C(C)CSc1nc2sc3c(c2c(=O)n1-c1ccccc1)CCN(C)C3,-,-,-,-,-,-,
CCN(CC(=O)Nc1ccc(NC(C)=O)cc1)C(=O)c1c(C)nn(Cc2ccc(C)cc2)c1Cl,.,.,.,-,.,.,
O=C(CC1SC(N2CCCCC2)=NC1=O)Nc1cccc(C(=O)NCc2ccccc2)c1 (configuration not stated),-,-,-,-,-,-,
S=C(Nc1ccccc1)N1CCN(c2ccc(N3CCOCC3)nn2)CC1,-,-,-,-,-,-,
Cc1ccc(C(=O)c2c[nH]c3c(F)cc(F)cc3c2=O)cc1,-,-,-,-,.,.,
O=C(CN(Cc1ccco1)C(=O)c1ccc(N2CCCC2=O)cc1)Nc1ccccc1C(F)(F)F,-,-,-,-,.,.,
O=C(c1ccc(=O)oc1)N1CCCc2ccccc21,42,-,-,-,-,-,
CCOC(=O)Cc1cc(=O)n2[nH]c(C)c(-c3ccc(OC)cc3)c2n1,71.0,-,-,-,-,-,
O=[N+]([O-])c1cccc(-c2csc(Nc3ccccc3)n2)c1,-,-,-,-,.,.,
SMILES,GRK2 inh,Yeast superoxide,Efflux pump mplx,ATG4B inhibitor,GRK2 inh confirm,Aptamer quench SP,others
Cc1cc(C)c(S(=O)(=O)c2c(C)cccc2C)c(Cl)n1,81,-,-,-,-,-,
COc1ccc(CNc2nc(NCc3ccc(OC)cc3)n(C(=O)c3ccccc3[N+](=O)[O-])n2)cc1,-,-,-,-,.,.,
CC(=O)c1cccc(NC(=O)c2cc(-c3cccs3)on2)c1,-,-,-,-,-,-,
COc1ccc(C)cc1NC(=O)C(=O)N/N=C(\C)CC(=O)Nc1cccnc1,-,-,-,-,.,.,
COc1ccc2nc(NC(=O)C3CCCN(S(=O)(=O)c4cccc5nonc45)C3)sc2c1 (configuration not stated),87.0,-,-,-,-,-,
CC1(C)CC(=O)C(C(C2=C(O)CC(C)(C)CC2=O)c2ccco2)C(=O)C1 (configuration not stated),94.0,-,-,-,-,-,
